Screen size: about 220,000 compounds; about 16,000 (7.3%) were called active. A call without a number means that no potency is given here. Not shown: some 25% with an inconclusive outcome. Many of the other results were omitted from the sample, so actives are more common in it than they were. A number with no mark means an inactive call. The call rests on the fitted dose curve; in most records, active means well fitted inhibition curve with a large enough effect (not every such curve was filed as active); inconclusive means small, poorly fitted or top-dose-only effect, or another doubt; inactive means no such curve, though single readings can be large or run the other way.
target: Aldehyde dehydrogenase 1A1 (Homo sapiens) (UniProt P00352); experiment: qHTS Assay for Inhibitors of Aldehyde Dehydrogenase 1 (ALDH1A1); details: Purified ALDH1A1, NADH fluorescence, propionaldehyde substrate; series mostly up to 75.3 µM
Sequence (P00352 whole entry, looked up): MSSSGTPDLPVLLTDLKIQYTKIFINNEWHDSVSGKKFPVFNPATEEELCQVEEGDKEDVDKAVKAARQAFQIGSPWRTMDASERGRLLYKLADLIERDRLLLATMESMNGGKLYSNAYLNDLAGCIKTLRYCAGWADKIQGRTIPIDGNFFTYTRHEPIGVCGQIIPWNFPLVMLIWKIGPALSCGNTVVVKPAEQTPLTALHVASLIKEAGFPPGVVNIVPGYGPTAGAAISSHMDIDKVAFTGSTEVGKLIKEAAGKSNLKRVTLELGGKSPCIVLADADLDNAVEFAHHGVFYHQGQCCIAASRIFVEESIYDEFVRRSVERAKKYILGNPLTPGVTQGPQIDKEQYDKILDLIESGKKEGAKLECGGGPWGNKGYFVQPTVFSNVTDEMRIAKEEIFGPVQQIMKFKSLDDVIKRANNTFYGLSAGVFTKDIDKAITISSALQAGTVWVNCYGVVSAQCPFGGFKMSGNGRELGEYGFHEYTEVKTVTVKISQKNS
Potency means the concentration at half of the fitted maximal effect.

Structure (SMILES)	Potency	activity, negative = inhibition
COC(=O)C1=C(C(=O)OC)[C@@H]2N(C)c3ccccc3[C@@]23C[C@@H](C(=O)OC)N(S(=O)(=O)c2ccc(Br)cc2)C3=N1	–	6.9% [at 13.5 µM]
CC(=O)N1CCN(S(=O)(=O)c2ccc(C)c([N+](=O)[O-])c2)C1C(C)C (centres undefined)	inactive	–
Cc1ccccc1CN1C[C@@H]2C[C@@H](c3cn(C)nc3-c3ccccc3)N3CCC[C@@]23C1=O	1.58 µM (active)	–
CNC(=O)c1[nH]cnc1C(=O)N[C@@H](CC(C)C)C(=O)OCc1ccccc1	inactive	–
CC(Nc1nc(N2CCCC2)nc2ccccc12)c1ccccc1 (centres undefined)	inactive	–
Cc1ccc(C)n1NC(=O)c1ccc([N+](=O)[O-])cc1	inactive	–
CCOC(=O)c1sc(NC(=O)CCN2CCOCC2)c(C(=O)OCC)c1C	17.8 µM (active)	–
Cc1cc(Cl)c(S(=O)(=O)NCC2CCCO2)cc1OCC(N)=O (centres undefined)	inactive	–
COc1cccc(C(=O)Oc2cc(C)[nH]c(=O)c2[N+](=O)[O-])c1	inactive	–
CC/C(O)=C1\C(=O)CC(C)(C)CC1=NCCc1nc2ccccc2[nH]1	inactive	–
COc1ccc(NC(=O)CSc2ncnc3[nH]ncc23)cc1	11.2 µM (active)	–
OCC1(CCc2ccccc2)CCN(Cc2ccc3nsnc3c2)CC1	8.91 µM (active)	–
CN(C)CCCn1c(SCCN2C(=O)c3ccccc3C2=O)nc2ccccc2c1=O	20 µM (active)	–
COc1ccc(CCNC(=O)Cn2c(=O)n(CC3CCCO3)c(=O)c3ccccc32)cc1OC (centres undefined)	inactive	–
C=C(C)Cn1c(N2CCN(CC)CC2)nc2c1c(=O)[nH]c(=O)n2C	inactive	–
CC(=O)C1C(c2ccc(Cl)cc2)c2c(n[nH]c2C)CC1(C)O (centres undefined)	inactive	–
CN1CCN(CC#CCC2(O)c3ccccc3-c3ccccc32)CC1	inactive	–
CCCN(CCC)S(=O)(=O)c1ccc(C(=O)NNC(=O)c2cc(OC)c(OC)c(OC)c2)cc1	inactive	–
Cc1ccc(/C=N\n2c(-c3ccccc3)n[nH]c2=S)s1	inactive	–
O=C(c1ccco1)N1CCC[C@@]2(CCN(Cc3nccs3)C2)C1	25.1 µM (active)	–
CCOC(=O)CSc1nc2c(sc(=S)n2CCc2ccccc2)c(=O)n1Cc1ccco1	31.6 µM (active)	–
Fc1ccc(CNc2nc3ccccc3n3nnnc23)cc1	inactive	–
CCCn1nc(Oc2nc(NC(C)C)nc(N(C)C)n2)ccc1=O	inactive	–

Structure (SMILES)	Potency	activity, negative = inhibition
O=[N+]([O-])c1ccc(N2CCN(c3ccc(O)cc3)CC2)c(Cl)c1	7.94 µM (active)	–
Cc1ccc(S(=O)(=O)N2CCOCC2)cc1C(=O)OC1CCCCC1=O (centres undefined)	inactive	–
CCOc1ccc(/C=N/NC(N)=S)cc1	inactive	–
Cc1cc(NC(=O)CSc2nnc(Nc3ccccc3F)s2)no1	inactive	–
CC(=O)NC(=S)NNC(=O)c1ccc(Br)cc1	11.2 µM (active)	–
CN1CCN(C(=O)N2c3ccccc3CCc3ccccc32)CC1	inactive	–
COc1ccc(C(=O)OCC(=O)NCC2CCCCC2)cc1S(=O)(=O)N1CCCc2ccccc21	20 µM (active)	–
O=c1cnnc(Nc2ccccc2)[nH]1	inactive	–
CCN(CC)CCNC(=O)C1c2ccccc2C(=O)N(C)C1c1cn(C)c2ccccc12 (centres undefined)	inactive	–
CCOc1ccc(N(CC(=O)NCc2ccc(OC)cc2)S(=O)(=O)c2c(C)noc2C)cc1	inactive	–
CN(CCc1cn[nH]c1)C(=O)CC1C(=O)NCCN1Cc1cccc(Oc2ccccc2)c1 (centres undefined)	inactive	–
Cc1ccc(S(=O)(=O)CCC(=O)OCc2ccccc2)cc1	inactive	–
Cc1ccc(-c2noc(CN3CCN(Cc4ccccc4)CC3)n2)cc1	28.2 µM (active)	–
O=C(CC1C(=O)NCCN1CC(c1ccccc1)c1ccccc1)NCCc1cn[nH]c1 (centres undefined)	14.1 µM (active)	–
C=Cn1c(C(=O)O)ccc1-c1ccc(OC)cc1	inactive	–
CCCCn1c(SCC(=O)NCCc2ccc(OC)c(OC)c2)nc2c1c(=O)n(C)c(=O)n2C	inactive	–
O=C(NCc1ccncc1)C(=O)NCc1ccco1	inactive	–
O=C(/C=C/c1ccccc1)Oc1coc(CSc2ncccn2)cc1=O	inactive	–
Cc1ccc(NC(=O)CSc2nnc(COc3ccccc3C)o2)cc1	inactive	–
C=C(C)C(=O)c1ccc(F)cc1	inactive	–
COc1ccc(C(=O)NC(=S)NNC(=O)c2c(-c3ccccc3)noc2C)cc1	inactive	–
Cc1nn(CC(=O)N/N=C/c2ccc(F)cc2)c(C)c1[N+](=O)[O-]	inactive	–
C/C(=N\NC(=O)NC1CCCCC1)c1ccc(OC(F)F)cc1OC(F)F	inactive	–

Structure (SMILES)	Potency	activity, negative = inhibition
COc1ccc(C(=O)NC2CCN(C(=S)Nc3ccccc3)CC2)cc1	inactive	–
O=[N+]([O-])c1cccc(/C([O-])=C(/C(=S)Nc2ccccc2F)[n+]2ccccc2)c1	22.4 µM (active)	–
CSc1nnc(-c2ccc(C(F)(F)F)cn2)o1	inactive	–
CC(C)NC(=O)NC(=O)CSc1nnc(-c2ccccc2F)n1N	inactive	–
CCOc1ccccc1Nc1ccc(C(=O)O)cc1[N+](=O)[O-]	inactive	–
CCOc1cccc(-c2nn3c(-c4ccccn4)nnc3s2)c1	inactive	–
CCCC[C@@H]1C[C@H]1C(NC(=O)c1ccc(-c2ccccc2)cc1)c1ccc(-c2ccccc2)cc1 (some centres undefined)	inactive	–
CCOC(=O)c1c(C)[nH]c2c1-c1ccccc1C(=O)C2=O	inactive	–
CCOC(=O)c1c(N)nn(C(=O)c2ccccc2)c1-c1ccccc1	inactive	–
O=C(Nc1ccccc1C(=O)N1CCCCCC1)c1ccccc1Cl	inactive	–
COc1ccc(C(=O)Nc2ccc(-n3nncc3C(C)(C)C)cc2)cc1	inactive	–
C=C(C(C)=O)C(O)c1cccs1 (centres undefined)	inactive	–
CC1=C(/C=C/C(C)=C/C=C/C(C)=C/C=C/C=C(C)/C=C/C=C(C)/C=C/C(=O)[C@]2(C)C[C@@H](O)CC2(C)C)C(C)(C)C[C@H](O)C1	inactive	–
O=C(Nc1ccc(Cl)c(Cl)c1)N1CC=C(c2ccccc2)CC1	inactive	–
S=c1[nH]nc(-c2ccc(Cl)cc2)n1CC1CCCO1 (centres undefined)	inactive	–
CC(C)CN1CCNC(=O)C1CC(=O)N(C)CC1CCOCC1 (centres undefined)	inactive	–
COc1cc(OC)cc(C(=O)OCC(=O)Nc2ccc(F)cc2F)c1	inactive	–
S=c1[nH]nc(-c2cccnc2)n1/N=C/C(Cl)=C\c1ccccc1	inactive	–
CNc1[nH]ncc1[N+](=O)[O-]	inactive	–
Cc1nnsc1C(=O)N/N=C/c1cccc(C(F)(F)F)c1	inactive	–
O=S(=O)(NCC1CCCO1)c1ccc2ccccc2c1 (centres undefined)	inactive	–
O=C(Nc1ccc(Br)cn1)c1ccc([N+](=O)[O-])o1	inactive	–
O=C(Nc1ccc2c(c1)OCCO2)c1ccncc1	inactive	–
